Binding signal data for one sequence are collected here from paper PMC7862700, “An all-to-all approach to the identification of sequence-specific readers for epigenetic DNA modifications on cytosine”.

What all share (experiment): DAPPL (digital affinity profiling via proximity ligation, sequencing); 10 mM Tris-HCl pH 7.5, 50 mM NaCl, 1 mM DTT, 4% glycerol, room temperature, 30 min; GST-TFs on glutathione beads, 16-mer random dsDNA library, 0.1% formaldehyde crosslink after washing; high values mean tight binding
One assay concerns the target T1, FLI1 (Homo sapiens, UniProt Q01543 1-452).
T1 sequence: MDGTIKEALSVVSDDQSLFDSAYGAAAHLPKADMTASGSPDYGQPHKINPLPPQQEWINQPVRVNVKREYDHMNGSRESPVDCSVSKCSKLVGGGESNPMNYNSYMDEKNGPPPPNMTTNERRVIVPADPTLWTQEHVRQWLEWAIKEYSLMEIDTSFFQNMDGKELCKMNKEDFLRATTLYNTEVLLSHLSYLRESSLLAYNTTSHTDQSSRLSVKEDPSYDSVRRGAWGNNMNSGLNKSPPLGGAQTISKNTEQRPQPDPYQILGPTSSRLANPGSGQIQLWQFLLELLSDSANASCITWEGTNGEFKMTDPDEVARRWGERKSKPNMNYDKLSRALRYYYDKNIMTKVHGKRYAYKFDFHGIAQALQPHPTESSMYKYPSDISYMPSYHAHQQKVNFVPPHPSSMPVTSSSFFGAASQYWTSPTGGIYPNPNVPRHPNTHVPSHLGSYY
As to conditions: protein: recombinant; tags: N-terminal GST; dsDNA, one strand shown. In outline:
(§1)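 The binding signal reported is, for every hexamer, its read frequency for a factor over its read frequency for the tag-only sample. Reads came from pools of yeast-expressed, GST-fused human transcription factors on glutathione beads, barcoded with DNA and mixed with that sample, which were incubated with 200 nmole of a random double-stranded 16-mer DNA library in Tris/NaCl/DTT/glycerol buffer at room temperature for 30 min. After washing, the pools were crosslinked with 0.1% formaldehyde, proximity-ligated with BsaI/T4 ligase for 1 h at 37 °C, PCR-amplified and sequenced on an Illumina NextSeq500.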

Another assay deals with T2, ELK1 (Homo sapiens, UniProt P19419 1-428).
T2 sequence: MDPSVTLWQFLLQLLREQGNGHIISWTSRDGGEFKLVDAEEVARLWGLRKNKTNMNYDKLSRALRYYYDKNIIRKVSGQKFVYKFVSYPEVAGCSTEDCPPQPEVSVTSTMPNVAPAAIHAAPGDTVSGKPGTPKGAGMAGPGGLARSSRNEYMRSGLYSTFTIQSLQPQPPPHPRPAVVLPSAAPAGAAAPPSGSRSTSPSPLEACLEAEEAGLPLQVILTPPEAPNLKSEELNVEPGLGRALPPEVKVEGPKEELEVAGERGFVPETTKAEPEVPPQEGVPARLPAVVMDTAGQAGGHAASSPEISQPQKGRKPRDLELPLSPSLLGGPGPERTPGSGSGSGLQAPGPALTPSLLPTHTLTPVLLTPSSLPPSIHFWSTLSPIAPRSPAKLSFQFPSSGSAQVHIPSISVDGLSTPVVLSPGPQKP
As to conditions: protein: recombinant; tags: N-terminal GST; dsDNA, one strand shown. In outline: as §1

Another assay has as its target T3, GABPA (Homo sapiens, UniProt Q06546 1-454).
T3 sequence: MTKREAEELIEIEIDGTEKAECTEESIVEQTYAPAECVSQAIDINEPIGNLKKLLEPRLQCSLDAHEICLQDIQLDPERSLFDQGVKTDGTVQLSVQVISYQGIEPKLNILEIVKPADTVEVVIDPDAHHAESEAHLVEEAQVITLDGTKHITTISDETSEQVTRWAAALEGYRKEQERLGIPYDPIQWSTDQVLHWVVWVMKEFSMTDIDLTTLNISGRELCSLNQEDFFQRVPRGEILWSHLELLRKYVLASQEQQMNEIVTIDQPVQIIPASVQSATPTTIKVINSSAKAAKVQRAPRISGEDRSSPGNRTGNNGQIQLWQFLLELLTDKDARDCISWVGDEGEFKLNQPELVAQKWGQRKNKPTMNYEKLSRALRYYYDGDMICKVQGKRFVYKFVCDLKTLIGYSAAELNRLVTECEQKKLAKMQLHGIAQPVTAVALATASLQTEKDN
As to conditions: protein: recombinant; tags: N-terminal GST; dsDNA, one strand shown. In outline:
as §1

A further assay addresses T4, ERG (Homo sapiens, UniProt P11308 1-479).
T4 sequence: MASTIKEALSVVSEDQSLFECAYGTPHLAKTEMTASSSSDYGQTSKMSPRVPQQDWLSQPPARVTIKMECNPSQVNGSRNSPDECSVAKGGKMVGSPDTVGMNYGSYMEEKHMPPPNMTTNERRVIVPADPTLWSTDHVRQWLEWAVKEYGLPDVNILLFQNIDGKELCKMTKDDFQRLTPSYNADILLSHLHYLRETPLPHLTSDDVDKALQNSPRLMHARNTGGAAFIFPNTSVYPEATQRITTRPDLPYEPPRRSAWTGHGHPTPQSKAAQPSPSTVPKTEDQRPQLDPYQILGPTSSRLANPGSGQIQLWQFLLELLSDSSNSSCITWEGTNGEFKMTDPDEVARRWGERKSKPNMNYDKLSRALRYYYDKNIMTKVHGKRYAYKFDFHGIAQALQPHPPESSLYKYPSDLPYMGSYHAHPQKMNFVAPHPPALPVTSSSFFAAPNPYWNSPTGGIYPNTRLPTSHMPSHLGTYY
As to conditions: protein: recombinant; tags: N-terminal GST; dsDNA, one strand shown. In outline: as §1

The target of another assay is ELF1 (Homo sapiens, UniProt P32519 1-619). As to conditions: protein: recombinant; tags: N-terminal GST; dsDNA, one strand shown. In outline: as §1
ELF1, sequence (P32519 whole entry): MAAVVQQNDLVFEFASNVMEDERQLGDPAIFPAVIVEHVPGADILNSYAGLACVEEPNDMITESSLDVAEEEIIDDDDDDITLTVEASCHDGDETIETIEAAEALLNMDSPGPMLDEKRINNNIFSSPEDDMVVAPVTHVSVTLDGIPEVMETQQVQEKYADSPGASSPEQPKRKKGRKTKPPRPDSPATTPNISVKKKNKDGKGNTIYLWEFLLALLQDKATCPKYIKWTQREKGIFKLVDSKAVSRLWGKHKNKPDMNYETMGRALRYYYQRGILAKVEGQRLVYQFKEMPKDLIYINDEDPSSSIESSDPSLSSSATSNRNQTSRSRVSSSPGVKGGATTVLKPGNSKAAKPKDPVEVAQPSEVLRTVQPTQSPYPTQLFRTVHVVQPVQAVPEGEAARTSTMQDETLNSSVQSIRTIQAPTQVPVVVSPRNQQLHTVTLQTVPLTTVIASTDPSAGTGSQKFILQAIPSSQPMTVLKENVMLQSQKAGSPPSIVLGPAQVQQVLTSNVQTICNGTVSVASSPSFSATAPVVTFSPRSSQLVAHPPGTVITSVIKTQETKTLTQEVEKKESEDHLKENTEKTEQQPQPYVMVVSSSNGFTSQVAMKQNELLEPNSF
The target in a further assay is T5, EHF (Homo sapiens, UniProt Q9NZC4 1-300).
T5 sequence: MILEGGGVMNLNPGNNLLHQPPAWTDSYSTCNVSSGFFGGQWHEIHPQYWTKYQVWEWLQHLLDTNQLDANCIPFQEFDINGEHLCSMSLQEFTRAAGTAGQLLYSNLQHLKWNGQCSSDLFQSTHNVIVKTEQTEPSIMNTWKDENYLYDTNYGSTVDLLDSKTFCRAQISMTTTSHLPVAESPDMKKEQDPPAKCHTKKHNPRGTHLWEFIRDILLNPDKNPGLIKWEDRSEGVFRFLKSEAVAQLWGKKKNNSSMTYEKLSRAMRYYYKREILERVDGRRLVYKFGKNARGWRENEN
Conditions: protein: recombinant; tags: N-terminal GST; dsDNA, one strand shown. In outline:
as §1

In the next assay the target is SPI1 (Homo sapiens, UniProt P17947 1-270). As to conditions: protein: recombinant; tags: N-terminal GST; dsDNA, one strand shown. In outline: as §1
The target of a further assay is SPIB (Homo sapiens, UniProt Q01892 1-262). As to conditions: protein: recombinant; tags: N-terminal GST; dsDNA, one strand shown. In outline:
as §1

Another assay deals with T6, ELK3 (Homo sapiens, UniProt P41970 1-407).
T6 sequence: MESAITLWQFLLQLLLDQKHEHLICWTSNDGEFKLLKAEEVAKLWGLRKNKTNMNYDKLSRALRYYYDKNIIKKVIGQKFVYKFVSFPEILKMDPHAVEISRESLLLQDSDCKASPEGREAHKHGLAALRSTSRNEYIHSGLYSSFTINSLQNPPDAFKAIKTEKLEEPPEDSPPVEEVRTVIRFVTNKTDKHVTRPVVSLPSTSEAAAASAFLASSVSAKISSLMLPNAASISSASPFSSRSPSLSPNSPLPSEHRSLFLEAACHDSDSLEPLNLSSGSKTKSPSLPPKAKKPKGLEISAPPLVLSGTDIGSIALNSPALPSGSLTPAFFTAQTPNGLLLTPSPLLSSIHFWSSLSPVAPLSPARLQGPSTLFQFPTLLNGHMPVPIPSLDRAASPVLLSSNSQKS
As to conditions: protein: recombinant; tags: N-terminal GST; dsDNA, one strand shown. In outline: as §1

Another assay addresses T7, FEV (Homo sapiens, UniProt Q99581 1-238).
T7 sequence: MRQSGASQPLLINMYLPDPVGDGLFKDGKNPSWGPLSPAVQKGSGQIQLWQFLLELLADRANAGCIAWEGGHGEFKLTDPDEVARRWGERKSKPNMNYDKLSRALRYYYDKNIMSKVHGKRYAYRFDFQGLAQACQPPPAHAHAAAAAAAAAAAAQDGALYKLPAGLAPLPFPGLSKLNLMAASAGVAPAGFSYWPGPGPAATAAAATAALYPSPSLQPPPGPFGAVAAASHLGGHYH
Conditions: protein: recombinant; tags: N-terminal GST; dsDNA, one strand shown. In outline: as §1

In another assay the target is ETV5 (Homo sapiens, UniProt P41161 1-510). As to conditions: protein: recombinant; tags: N-terminal GST; dsDNA, one strand shown. In outline:
as §1

Another assay has as its target HSF1 (Homo sapiens, UniProt Q00613 1-529). Conditions: protein: recombinant; tags: N-terminal GST; chain copies: 3; dsDNA, one strand shown. In outline:
as §1

Another assay has as its target T8, SPIC (Homo sapiens, UniProt Q8N5J4 1-248).
T8 sequence: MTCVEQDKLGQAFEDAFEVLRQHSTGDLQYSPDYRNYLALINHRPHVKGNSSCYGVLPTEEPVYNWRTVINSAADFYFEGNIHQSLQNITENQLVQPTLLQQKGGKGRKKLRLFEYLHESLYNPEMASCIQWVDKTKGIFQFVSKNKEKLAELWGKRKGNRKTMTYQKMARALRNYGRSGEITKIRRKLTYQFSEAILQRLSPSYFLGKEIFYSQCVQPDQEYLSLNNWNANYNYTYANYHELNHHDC
As to conditions: protein: recombinant; tags: N-terminal GST; dsDNA, one strand shown. In outline:
as §1

The target of another assay is ELF4 (Homo sapiens, UniProt Q99607 1-663). Conditions: protein: recombinant; tags: N-terminal GST; dsDNA, one strand shown. In outline: as §1
ELF4, sequence (Q99607 whole entry): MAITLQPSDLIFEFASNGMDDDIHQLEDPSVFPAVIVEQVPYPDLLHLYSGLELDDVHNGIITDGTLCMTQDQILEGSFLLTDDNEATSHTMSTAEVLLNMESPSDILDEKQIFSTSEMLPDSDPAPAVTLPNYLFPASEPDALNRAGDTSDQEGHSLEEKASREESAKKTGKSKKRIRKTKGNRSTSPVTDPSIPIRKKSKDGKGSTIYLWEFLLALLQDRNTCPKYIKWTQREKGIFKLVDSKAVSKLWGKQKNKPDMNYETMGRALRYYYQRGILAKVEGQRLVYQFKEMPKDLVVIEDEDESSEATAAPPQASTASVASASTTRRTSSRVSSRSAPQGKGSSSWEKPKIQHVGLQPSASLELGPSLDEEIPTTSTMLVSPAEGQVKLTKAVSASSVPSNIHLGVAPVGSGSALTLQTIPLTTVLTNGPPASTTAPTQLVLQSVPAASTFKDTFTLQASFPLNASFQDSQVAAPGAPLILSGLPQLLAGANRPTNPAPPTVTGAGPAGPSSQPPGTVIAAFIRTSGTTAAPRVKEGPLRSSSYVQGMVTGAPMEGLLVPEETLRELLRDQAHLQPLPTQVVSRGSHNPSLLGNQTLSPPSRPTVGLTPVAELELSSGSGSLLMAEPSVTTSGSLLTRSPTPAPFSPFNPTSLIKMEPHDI
A further assay concerns the target T9, ELK4 (Homo sapiens, UniProt P28324-2 1-405).
T9 sequence: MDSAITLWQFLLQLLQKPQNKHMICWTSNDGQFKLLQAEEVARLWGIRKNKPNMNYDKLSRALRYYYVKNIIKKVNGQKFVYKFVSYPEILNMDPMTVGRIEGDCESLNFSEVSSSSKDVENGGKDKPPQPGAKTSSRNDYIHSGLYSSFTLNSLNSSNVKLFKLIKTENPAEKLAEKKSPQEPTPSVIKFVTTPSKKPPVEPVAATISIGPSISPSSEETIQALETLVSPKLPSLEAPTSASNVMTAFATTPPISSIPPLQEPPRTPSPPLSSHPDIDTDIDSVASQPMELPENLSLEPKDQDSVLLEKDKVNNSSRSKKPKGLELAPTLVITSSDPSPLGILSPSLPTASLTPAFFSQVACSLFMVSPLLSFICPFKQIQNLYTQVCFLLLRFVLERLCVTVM
As to conditions: protein: recombinant; tags: N-terminal GST; dsDNA, one strand shown. In outline: as §1

In another assay the target is T10, ETV2 (Homo sapiens, UniProt O00321 1-342).
T10 sequence: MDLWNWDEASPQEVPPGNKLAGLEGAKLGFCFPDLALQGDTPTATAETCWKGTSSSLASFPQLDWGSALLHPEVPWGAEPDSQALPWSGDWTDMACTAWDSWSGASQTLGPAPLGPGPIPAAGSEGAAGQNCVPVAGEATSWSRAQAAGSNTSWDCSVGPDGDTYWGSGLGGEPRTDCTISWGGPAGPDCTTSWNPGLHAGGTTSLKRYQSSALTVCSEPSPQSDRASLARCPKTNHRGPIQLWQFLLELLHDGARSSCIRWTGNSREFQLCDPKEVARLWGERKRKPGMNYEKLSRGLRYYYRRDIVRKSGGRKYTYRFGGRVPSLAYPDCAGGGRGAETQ
Conditions: protein: recombinant; tags: N-terminal GST; dsDNA, one strand shown. In outline:
as §1

The target of a further assay is CRX (Homo sapiens, UniProt O43186 1-299). Conditions: protein: recombinant; tags: N-terminal GST; dsDNA, one strand shown. In outline: as §1
CRX, sequence (O43186 whole entry): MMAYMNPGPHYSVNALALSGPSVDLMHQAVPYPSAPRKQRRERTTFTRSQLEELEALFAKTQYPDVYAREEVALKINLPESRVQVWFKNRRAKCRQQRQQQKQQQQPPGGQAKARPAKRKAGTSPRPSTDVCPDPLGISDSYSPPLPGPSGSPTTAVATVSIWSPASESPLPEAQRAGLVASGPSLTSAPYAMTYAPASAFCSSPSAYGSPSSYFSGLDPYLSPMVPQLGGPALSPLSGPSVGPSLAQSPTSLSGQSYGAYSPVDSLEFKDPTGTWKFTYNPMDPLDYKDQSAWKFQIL
The next assay deals with ETV1 (Homo sapiens, UniProt P50549 1-477). Conditions: protein: recombinant; tags: N-terminal GST; dsDNA, one strand shown. In outline: as §1
ETV1, sequence (P50549 whole entry): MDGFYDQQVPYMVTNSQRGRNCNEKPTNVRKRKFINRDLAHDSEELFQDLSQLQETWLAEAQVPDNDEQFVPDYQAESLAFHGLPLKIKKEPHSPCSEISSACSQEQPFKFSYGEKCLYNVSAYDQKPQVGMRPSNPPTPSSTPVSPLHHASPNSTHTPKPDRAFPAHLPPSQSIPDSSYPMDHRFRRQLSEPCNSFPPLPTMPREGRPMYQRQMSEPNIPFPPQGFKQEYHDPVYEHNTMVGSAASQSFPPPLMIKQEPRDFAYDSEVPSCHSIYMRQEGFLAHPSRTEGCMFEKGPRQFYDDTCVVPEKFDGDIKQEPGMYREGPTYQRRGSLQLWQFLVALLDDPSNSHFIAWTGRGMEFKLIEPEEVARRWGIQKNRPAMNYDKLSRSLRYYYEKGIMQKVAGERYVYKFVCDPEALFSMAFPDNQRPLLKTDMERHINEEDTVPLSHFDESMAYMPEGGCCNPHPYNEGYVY

ETV5, sequence (P41161 whole entry): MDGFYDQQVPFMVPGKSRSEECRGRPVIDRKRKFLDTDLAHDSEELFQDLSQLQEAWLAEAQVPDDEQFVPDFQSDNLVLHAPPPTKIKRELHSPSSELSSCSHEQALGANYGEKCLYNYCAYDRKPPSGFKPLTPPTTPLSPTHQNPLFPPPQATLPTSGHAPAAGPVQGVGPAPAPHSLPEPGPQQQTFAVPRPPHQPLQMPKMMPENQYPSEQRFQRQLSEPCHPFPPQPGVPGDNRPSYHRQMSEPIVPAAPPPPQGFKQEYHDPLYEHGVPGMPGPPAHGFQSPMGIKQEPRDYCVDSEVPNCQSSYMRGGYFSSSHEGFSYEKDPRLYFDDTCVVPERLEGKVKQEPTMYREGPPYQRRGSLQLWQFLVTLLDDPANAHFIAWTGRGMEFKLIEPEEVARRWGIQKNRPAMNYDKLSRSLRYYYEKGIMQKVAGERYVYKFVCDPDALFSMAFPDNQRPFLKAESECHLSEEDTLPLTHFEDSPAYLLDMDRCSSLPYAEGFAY
HSF1, sequence (Q00613 whole entry): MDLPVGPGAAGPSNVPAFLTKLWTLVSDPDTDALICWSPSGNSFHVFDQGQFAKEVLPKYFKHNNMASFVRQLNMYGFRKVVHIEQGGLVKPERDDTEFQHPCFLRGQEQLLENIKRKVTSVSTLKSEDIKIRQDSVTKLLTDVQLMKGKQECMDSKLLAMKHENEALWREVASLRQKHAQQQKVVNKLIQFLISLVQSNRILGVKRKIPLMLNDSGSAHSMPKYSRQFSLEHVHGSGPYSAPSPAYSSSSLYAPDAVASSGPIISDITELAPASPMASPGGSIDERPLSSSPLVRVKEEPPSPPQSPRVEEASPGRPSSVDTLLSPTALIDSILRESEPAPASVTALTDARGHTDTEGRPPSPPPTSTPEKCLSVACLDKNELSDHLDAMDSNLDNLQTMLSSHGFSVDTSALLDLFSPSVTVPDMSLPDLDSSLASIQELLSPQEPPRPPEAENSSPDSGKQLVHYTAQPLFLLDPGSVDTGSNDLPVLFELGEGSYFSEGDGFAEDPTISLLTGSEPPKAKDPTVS
SPIB, sequence (Q01892 whole entry): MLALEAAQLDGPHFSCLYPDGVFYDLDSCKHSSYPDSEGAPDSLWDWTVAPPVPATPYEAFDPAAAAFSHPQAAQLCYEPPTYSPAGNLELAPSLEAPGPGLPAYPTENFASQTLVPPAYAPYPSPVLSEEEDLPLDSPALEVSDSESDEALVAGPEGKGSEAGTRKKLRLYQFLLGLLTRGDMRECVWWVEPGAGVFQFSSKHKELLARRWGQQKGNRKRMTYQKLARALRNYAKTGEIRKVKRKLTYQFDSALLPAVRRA

Regarding TTTGGC, the binding signal was 1.33 fold enrichment (6-mer frequency, TF over GST control) with FLI1; 1.27 fold enrichment (6-mer frequency, TF over GST control) with ELK1; 1.25 fold enrichment (6-mer frequency, TF over GST control) with GABPA; 1.12 fold enrichment (6-mer frequency, TF over GST control) with ERG; 1.27 fold enrichment (6-mer frequency, TF over GST control) with ELF1; 1.2 fold enrichment (6-mer frequency, TF over GST control) with EHF. In addition, the binding signal with SPI1 was 1.22 fold enrichment (6-mer frequency, TF over GST control); with SPIB, 1.29 fold enrichment (6-mer frequency, TF over GST control); with ELK3 it was 1.1 fold enrichment (6-mer frequency, TF over GST control); with FEV it was 1.27 fold enrichment (6-mer frequency, TF over GST control); with ETV5, 1.32 fold enrichment (6-mer frequency, TF over GST control); with HSF1, 1.23 fold enrichment (6-mer frequency, TF over GST control). Further, the binding signal with SPIC was 1.45 fold enrichment (6-mer frequency, TF over GST control); with ELF4 it was 1.26 fold enrichment (6-mer frequency, TF over GST control); in the assay with ELK4 it was 1.23 fold enrichment (6-mer frequency, TF over GST control); with ETV2, 1.31 fold enrichment (6-mer frequency, TF over GST control); with CRX, 1.49 fold enrichment (6-mer frequency, TF over GST control); with ETV1, 1.22 fold enrichment (6-mer frequency, TF over GST control).
